{"source": "PubChem BioAssay AID720504", "about": "(National Center for Advancing Translational Sciences (NCATS), 2013)", "note": "The whole screen tested about 360,000 compounds, of which about 10,000 (2.8%) were called active. Inconclusive results (about 4%) are left out. Calls follow the shape of the dose curve; as a rule, active = well fitted inhibition curve with a large enough effect; inconclusive = small, poorly fitted or top-dose-only effect; inactive = flat fitted curve, though single readings scatter. Only a selection was taken, and actives are over-represented in it overall.", "data": [{"target": "Serine/threonine-protein kinase PLK1 (Homo sapiens) (UniProt P53350)", "sequence (P53350 whole entry, looked up, the tested form may be a part)": "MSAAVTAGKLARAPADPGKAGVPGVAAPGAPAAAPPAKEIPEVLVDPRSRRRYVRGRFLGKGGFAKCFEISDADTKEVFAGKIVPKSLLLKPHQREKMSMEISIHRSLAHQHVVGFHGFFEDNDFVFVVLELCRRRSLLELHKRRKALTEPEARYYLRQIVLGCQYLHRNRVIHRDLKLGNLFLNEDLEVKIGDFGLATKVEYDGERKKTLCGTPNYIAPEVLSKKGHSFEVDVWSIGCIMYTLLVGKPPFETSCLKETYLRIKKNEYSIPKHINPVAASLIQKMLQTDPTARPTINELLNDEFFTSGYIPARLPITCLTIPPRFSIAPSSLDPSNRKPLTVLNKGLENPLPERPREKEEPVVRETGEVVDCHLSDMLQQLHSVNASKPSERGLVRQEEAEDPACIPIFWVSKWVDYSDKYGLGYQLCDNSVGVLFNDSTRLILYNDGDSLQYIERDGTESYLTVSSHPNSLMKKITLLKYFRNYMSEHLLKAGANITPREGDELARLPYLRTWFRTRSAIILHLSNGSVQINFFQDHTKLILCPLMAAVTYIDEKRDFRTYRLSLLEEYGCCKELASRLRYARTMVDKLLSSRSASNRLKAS", "assay": "qHTS for Inhibitors of PLK1-PDB (polo-like kinase 1 - polo-box domain): Primary Screen; also: nearly all actives have a fitted effect of over 65% in size; also: potency is read from the fitted curve at half-maximal effect; as to max response, negative = inhibition: series mostly up to about 57 µM; % is scaled to controls: 0 for no effect and ±100 for the full control effect", "settings": "Plk1 PBD binding of FITC phosphopeptide, fluorescence polarization", "values": [{"compound": "COc1ccc(-c2cc(C(=O)NC(C(=O)O)C(C)C)c(C)o2)cc1OC", "note": "(configuration not stated)", "max response, negative = inhibition": "-8.55% (inactive)"}, {"compound": "Cc1sc(NC(=O)c2ccc3ncsc3c2)c(C(N)=O)c1C", "max response, negative = inhibition": "-11% (inactive)"}, {"compound": "CC(C)n1c(=S)[nH]c2cc(C(F)(F)F)ccc21", "max response, negative = inhibition": "-24.5% (inactive)"}, {"compound": "OCCC#Cc1ccc(N2C(c3ccsc3)=Cc3ccc(F)cc3C2c2c[nH]c3ccccc23)cc1", "note": "(configuration not stated)", "max response, negative = inhibition": "-1.41% (inactive)"}, {"compound": "CCC(C(=O)NCc1ccccc1)n1c(Cc2cc(F)cc(F)c2)nc2ccccc21", "note": "(configuration not stated)", "max response, negative = inhibition": "2.43% (inactive)"}, {"compound": "CCc1c(C)sc(NC(=O)c2ccc(Br)o2)c1C(=O)OC", "max response, negative = inhibition": "-7.98% (inactive)"}, {"compound": "CCc1nc2ccc(C(=O)NC3CCN(Cc4ccccc4)CC3)cn2c1N(C)CCN1CCOCC1", "max response, negative = inhibition": "-5.14% (inactive)"}, {"compound": "COc1cccc(-c2cc3nc(NCCOc4ccccc4Cl)n(C)c(=O)c3s2)c1", "max response, negative = inhibition": "-5.38% (inactive)"}, {"compound": "CCc1nnc(NS(=O)(=O)c2ccc(NC(=S)NC(=O)c3cccs3)cc2)s1", "Potency": "18.9 µM (active)"}, {"compound": "CC(C)(C(=O)N1CCC1(C)C(=O)NS(=O)(=O)c1ccc(Br)cc1)c1ccccc1", "note": "(configuration not stated)", "max response, negative = inhibition": "-7.26% (inactive)"}, {"compound": "CCn1c(CSc2ncccn2)nnc1SCC(=O)N1c2ccccc2CC1C", "note": "(configuration not stated)", "max response, negative = inhibition": "-13% (inactive)"}, {"compound": "CC(C)(C)c1ccc(C(=O)CSc2ncn[nH]2)cc1", "Potency": "20 µM (active)"}, {"compound": "CN(Cc1ccccc1)C(=O)CCNC(=O)Cn1cnc2ccccc2c1=O", "max response, negative = inhibition": "-6.79% (inactive)"}, {"compound": "CCOC(=O)NNC(=O)c1ccc(Cl)cc1", "max response, negative = inhibition": "-5.54% (inactive)"}, {"compound": "CC(C)[C@@H](NC(=O)OC(C)(C)C)C(=O)NCC1CCC(C(=O)N[C@@H](Cc2ccccc2)C(=O)O)CC1", "note": "(some centres not stated)", "max response, negative = inhibition": "3.75% (inactive)"}, {"compound": "N#CCCN(C(=O)Nc1ccc(Cl)c(Cl)c1)C1CCCCC1", "max response, negative = inhibition": "9.26% (inactive)"}, {"compound": "COc1ccc(CCCNC(=O)C2Cc3c(-c4cccc(C(N)=O)c4)ccnc3O2)cc1", "note": "(configuration not stated)", "max response, negative = inhibition": "-3.93% (inactive)"}, {"compound": "Cc1ccc(-n2c(C)cc(C(=O)CN3C(=O)C(=O)N(C4CCCC4)C3=O)c2C)cc1", "Potency": "26.7 µM (active)"}, {"compound": "Nn1c(SCC(=O)Nc2nccs2)nnc1-c1ccco1", "max response, negative = inhibition": "-17.8% (inactive)"}, {"compound": "CCOC(=O)C1(C)CCCN(C(=O)c2ccc(F)c(Cl)c2)C1", "note": "(configuration not stated)", "max response, negative = inhibition": "-9.56% (inactive)"}, {"compound": "Cc1cc(C)n2c(NCc3ccccc3)c(CC(C)C)nc2n1", "max response, negative = inhibition": "4.6% (inactive)"}, {"compound": "CCCCOC(=O)CNc1nnc(SCC(=O)OCC)[nH]c1=O", "Potency": "13.4 µM (active)"}, {"compound": "COc1ccc(S(=O)(=O)N2CCCCCC2)cc1C(=O)N(C)Cc1cccc(OC)c1OC", "max response, negative = inhibition": "-7.8% (inactive)"}, {"compound": "O=C1C=CC(=O)N1c1ccc(N2CCCCC2)cc1", "Potency": "3.36 µM (active)"}, {"compound": "O=C(CCN1CCN(C/C=C/c2ccccc2)CC1)Nc1ccccc1Cl", "max response, negative = inhibition": "-3.16% (inactive)"}, {"compound": "COc1ccc(C(=O)N2CCCC(C(=O)c3ccccc3OC)C2)cc1OC", "note": "(configuration not stated)", "max response, negative = inhibition": "-20.4% (inactive)"}, {"compound": "O=C(Cc1ccccc1Cl)N1CCN(c2ccccn2)CC1", "max response, negative = inhibition": "-14.6% (inactive)"}]}]}
